Measured values taken from publication PMC5540273 (PLoS ONE, 2017).

Legend:
Conditions in all cases: concentration: 1 μM, replicates: in singlicate; n = 1
TNNI3K = system: TNNI3K
TRKA = system: T1, TRKA
T1 construct: gene NTRK1

TRKB = system: TRKB
TRKC = system: T2, TRKC
T2 construct: gene NTRK3

TRPM6 = system: TRPM6
TSSK1B = system: TSSK1B
TSSK3 = system: TSSK3
TTK = system: TTK
TXK = system: TXK
[1] = system: TYK2(JH1domain-catalytic)
[2] = system: TYK2(JH2domain-pseudokinase)
TYRO3 = system: TYRO3
ULK1 = system: ULK1
ULK2 = system: ULK2
ULK3 = system: ULK3
VEGFR2 = system: T3, VEGFR2
T3 construct: gene KDR

VPS34 = system: T4, VPS34
T4 construct: gene PIK3C3

VRK2 = system: VRK2
WEE1 = system: WEE1
WEE2 = system: WEE2
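Note: KINOMEscan kinase panel screen.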

SMILES	%Inh (TNNI3K) [%]	%Inh (TRKA) [%]	%Inh (TRKB) [%]	%Inh (TRKC) [%]	%Inh (TRPM6) [%]	%Inh (TSSK1B) [%]	%Inh (TSSK3) [%]	%Inh (TTK) [%]	%Inh (TXK) [%]	%Inh [1] [%]	%Inh [2] [%]	%Inh (TYRO3) [%]	%Inh (ULK1) [%]	%Inh (ULK2) [%]	%Inh (ULK3) [%]	%Inh (VEGFR2) [%]	%Inh (VPS34) [%]	%Inh (VRK2) [%]	%Inh (WEE1) [%]	%Inh (WEE2) [%]
NCCC(NC(=O)c1cc(Br)c(-c2ccnc3[nH]ccc23)s1)c1ccccc1.O=C(O)C(F)(F)F.O=C(O)C(F)(F)F (stereo not shown) [GSK1307810]	2	91.4	59	47	0	0	20	25	0	83	7	0	30	8	16	55	25	23	4	0
O=C(Nc1n[nH]c2nc(-c3ccccc3)ccc12)C1CC1 [SB-708999]	11	1	0	24	0	0	16	0	5	33	29	6	11	3	9	0	14	47	0	0
COc1cc(Nc2nccc(N3CCC(NC(=O)Nc4ccc5c(c4)OCO5)C3)n2)cc(OC)c1OC (stereo not shown) [GSK1379766]	0	57	43	73	47	8	9	0	38	38	52	0	14	14	86	7	0	0	0	0
Cn1cc(-c2cnc(N)c3c(-c4ccc5c(c4)CCN5C(=O)Cc4ccccc4)csc23)cn1 [GSK2593074]	0	79	80	66	15	0	0	7	9	0	0	63	0	0	0	65	0	0	3	5
Cn1cc(-c2ccc3c(c2)CCN3C(=O)Cc2cc(F)cc(F)c2F)c2c(N)ncnc21 [GSK2634140]	0	36	0	38	8	0	8	0	13	11	44	0	14	0	4	0	16	27	0	14
Fc1cc(Cl)ccc1Nc1ccnc2cc(-c3ccc(CN4CCSCC4)o3)ccc12 [GW560106]	10	72	28	0	3	0	14	13	82	19	52	61	0	0	15	65	0	29	0	2
Cc1ccc(Nc2ccnc(Nc3ccc(C)c(F)c3)n2)cc1O.Cl [GW582868]	0	0	50	35	0	11	8	0	12	31	74	29	12	0	10	0	0	48	0	17
CCOc1nccc(-c2c(-c3ccc(F)cc3)ncn2C2CCNCC2)n1 [SB-249175]	4	47	21	18	18	0	34	0	10	45	36	15	28	34	26	13	24	51	0	18
O=C(Nc1n[nH]c2nc(-c3cccc(O)c3)ccc12)C1CC1 [SB-711805]	0	4	19	24	3	0	0	14	0	18	0	0	0	10	7	16	23	0	0	0
CN(C)CCOc1ccc(-c2cc(-c3ccc(Cl)c(O)c3)c(-c3ccncc3)[nH]2)cc1.Cl.Cl [SB-684387]	60	9	21	36	36	0	15	0	56	8	18	6	6	8	14	21	16	45	7	0
Cc1ccc(O)cc1Nc1ccnc2ccc(C(C)(C)C)cc12 [GW856805]	6	37	42	11	21	1	0	17	98.9	54	38	15	56	30	51	54	51	20	9	18
CN1CCN(Cc2ccc(NC(=O)Nc3ccc(N(C)c4ccnc(Nc5ccc(CS(C)(=O)=O)cc5)n4)cc3)cc2)CC1.Cl [GW827654]	46	91.4	92	92.5	0	0	47	28	85	97.9	87	35	0	51	95.9	99.9	42	65	0	27
COc1ccc(C)c(Nc2ccnc(Nc3ccc(-c4cnc[nH]4)cc3)n2)c1.Cl [GW784041]	100	0	0	0	0	10	0	15	15	44	0	44	0	0	6	0	54	0	0	8
O=C(O)C(F)(F)F.O=c1[nH]ccc2nc(N[C@@H]3CCNC3)nc(Nc3ccc4c(c3)S(=O)(=O)CC4)c12 [GSK2181306]	11	100	92.8	84	38	69	96.5	85	26	90.8	57	2	99.9	99.5	98.6	36	88	89	18	0
Cc1ccc(O)cc1Nc1ccnc2cc(-c3ccc(CN4CCCCC4)o3)ccc12 [GW557777]	20	42	0	0	0	0	0	0	98.3	63	0	59	0	0	0	93.6	0	0	5	0
CS(=O)(=O)c1cccc(CNc2nc(Nc3ccc4c(c3)CCC(=O)N4)ncc2C(F)(F)F)c1	0	98	92.9	73	0	0	0	99.6	0	89	0	0	69	70	66	68	0	0	0	0
Fc1cc(Cl)ccc1Nc1ccnc2cc(-c3ccc(CN4CCOCC4)o3)ccc12 [GW560109]	7	42	41	35	35	21	3	21	86	18	29	83	15	8	34	82	0	27	0	0
